About 7,900 targets were measured; listed, in parts, are those with a hit and a random draw of the rest. About 0.6% of all pairs of compound and target were hits. Values without a mark were called inactive.
Assays:
Assay in all cases: log2 fold change, soluble protein after heating vs DMSO (PISA); higher = thermal stabilisation; K562 cells, 10 uM, 30 min; active = over 0.2 and 3.5 SD of the protein, either way, in both replicates (recomputed)
saracatinib = compound: CN1CCN(CCOc2cc(OC3CCOCC3)c3c(Nc4c(Cl)ccc5c4OCO5)ncnc3c2)CC1 [saracatinib]
Method in brief: (§1)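 K562 cells at 2×10^6 cells/mL were treated with 10 μM compound for 30 min. Aliquots were heated for 3 min across 48°C-58°C, pooled, and extracted in PBS with 0.5% NP-40 at 4°C; soluble protein was the supernatant after 21,000xg for 90 min. Soluble protein was quantified by TMTpro 16plex LC-MS/MS with channel sums equalised, and reported as log2 fold change in thermal stability against DMSO controls, with values from duplicates.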

sotrastaurin = compound: CN1CCN(c2nc(C3=C(c4c[nH]c5ccccc45)C(=O)NC3=O)c3ccccc3n2)CC1 [sotrastaurin]
Method in brief: as §1

alvocidib = compound: CN1CC[C@H](c2c(O)cc(O)c3c(=O)cc(-c4ccccc4Cl)oc23)[C@H](O)C1 [alvocidib]
Method in brief: as §1

Tubastatin A = compound: CN1CCc2c(c3ccccc3n2Cc2ccc(C(=O)NO)cc2)C1 [Tubastatin A]
Method in brief: as §1

[1] = compound: CNC(=O)C1=CC=CC=C1NC2=NC(=NC=C2Cl)NC3=C(C=C(C=C3)N4CCOCC4)OC
Method in brief: as §1

defactinib = compound: CNC(=O)c1ccc(Nc2ncc(C(F)(F)F)c(NCc3nccnc3N(C)S(C)(=O)=O)n2)cc1 [defactinib]
Method in brief: as §1

rucaparib = compound: CNCc1ccc(-c2[nH]c3cc(F)cc4c3c2CCNC4=O)cc1 [rucaparib]
Method in brief: as §1

[2] = compound: CNc1nc(-c2ccc3c(N)n[nH]c3c2)cc(N2C[C@@H](C(=O)NC3CCCCC3)CC[C@H]2C)n1
Method in brief: as §1

encorafenib = compound: COC(=O)N[C@@H](C)CNc1nccc(-c2cn(C(C)C)nc2-c2cc(Cl)cc(NS(C)(=O)=O)c2F)n1 [encorafenib]
Method in brief: as §1

[3] = compound: COC(=O)[C@H](CCSC)NC(=O)C1=C(C=C(C=C1)NC[C@H](CS)N)C2=CC=CC=C2
Method in brief: as §1

Chain of UniProt Q14145 (Q14145 whole entry, looked up): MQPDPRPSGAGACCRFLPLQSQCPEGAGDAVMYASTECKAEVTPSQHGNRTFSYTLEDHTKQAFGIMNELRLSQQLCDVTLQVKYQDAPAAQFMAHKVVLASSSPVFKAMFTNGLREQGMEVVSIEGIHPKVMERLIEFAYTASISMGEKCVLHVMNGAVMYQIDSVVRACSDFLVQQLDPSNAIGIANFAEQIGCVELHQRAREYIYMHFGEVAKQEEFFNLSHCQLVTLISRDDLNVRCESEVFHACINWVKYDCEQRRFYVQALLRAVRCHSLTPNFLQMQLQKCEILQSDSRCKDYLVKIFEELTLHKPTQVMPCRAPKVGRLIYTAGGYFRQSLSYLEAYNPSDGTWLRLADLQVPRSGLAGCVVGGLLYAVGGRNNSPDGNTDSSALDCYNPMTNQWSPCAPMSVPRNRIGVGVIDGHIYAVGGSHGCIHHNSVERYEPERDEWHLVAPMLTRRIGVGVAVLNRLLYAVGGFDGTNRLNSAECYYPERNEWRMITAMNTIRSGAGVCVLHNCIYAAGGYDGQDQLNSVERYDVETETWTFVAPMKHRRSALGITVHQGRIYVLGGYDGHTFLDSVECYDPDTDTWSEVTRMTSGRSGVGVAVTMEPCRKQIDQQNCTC
Chain of UniProt O95140 (O95140 whole entry, looked up): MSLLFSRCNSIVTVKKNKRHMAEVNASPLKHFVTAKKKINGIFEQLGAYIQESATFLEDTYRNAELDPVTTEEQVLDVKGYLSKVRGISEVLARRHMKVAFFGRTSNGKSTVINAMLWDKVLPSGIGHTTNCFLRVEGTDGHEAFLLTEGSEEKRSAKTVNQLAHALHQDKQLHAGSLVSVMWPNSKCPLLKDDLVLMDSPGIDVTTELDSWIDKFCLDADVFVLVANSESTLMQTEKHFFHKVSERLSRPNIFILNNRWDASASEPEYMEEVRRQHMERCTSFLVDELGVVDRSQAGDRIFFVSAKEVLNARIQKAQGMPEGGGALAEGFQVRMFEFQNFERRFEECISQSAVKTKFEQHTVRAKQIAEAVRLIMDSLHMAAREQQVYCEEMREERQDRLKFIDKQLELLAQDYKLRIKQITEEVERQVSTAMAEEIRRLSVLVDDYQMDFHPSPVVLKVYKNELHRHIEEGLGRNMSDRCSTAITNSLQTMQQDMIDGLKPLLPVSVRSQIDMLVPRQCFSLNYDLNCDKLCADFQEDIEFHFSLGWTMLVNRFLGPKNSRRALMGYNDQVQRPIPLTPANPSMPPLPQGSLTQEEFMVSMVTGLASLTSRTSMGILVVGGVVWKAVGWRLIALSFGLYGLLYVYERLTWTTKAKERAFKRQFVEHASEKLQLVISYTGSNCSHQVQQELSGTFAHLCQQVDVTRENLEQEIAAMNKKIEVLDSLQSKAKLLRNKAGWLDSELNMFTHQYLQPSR
Chain of UniProt Q9H1B7 (Q9H1B7 whole entry, looked up): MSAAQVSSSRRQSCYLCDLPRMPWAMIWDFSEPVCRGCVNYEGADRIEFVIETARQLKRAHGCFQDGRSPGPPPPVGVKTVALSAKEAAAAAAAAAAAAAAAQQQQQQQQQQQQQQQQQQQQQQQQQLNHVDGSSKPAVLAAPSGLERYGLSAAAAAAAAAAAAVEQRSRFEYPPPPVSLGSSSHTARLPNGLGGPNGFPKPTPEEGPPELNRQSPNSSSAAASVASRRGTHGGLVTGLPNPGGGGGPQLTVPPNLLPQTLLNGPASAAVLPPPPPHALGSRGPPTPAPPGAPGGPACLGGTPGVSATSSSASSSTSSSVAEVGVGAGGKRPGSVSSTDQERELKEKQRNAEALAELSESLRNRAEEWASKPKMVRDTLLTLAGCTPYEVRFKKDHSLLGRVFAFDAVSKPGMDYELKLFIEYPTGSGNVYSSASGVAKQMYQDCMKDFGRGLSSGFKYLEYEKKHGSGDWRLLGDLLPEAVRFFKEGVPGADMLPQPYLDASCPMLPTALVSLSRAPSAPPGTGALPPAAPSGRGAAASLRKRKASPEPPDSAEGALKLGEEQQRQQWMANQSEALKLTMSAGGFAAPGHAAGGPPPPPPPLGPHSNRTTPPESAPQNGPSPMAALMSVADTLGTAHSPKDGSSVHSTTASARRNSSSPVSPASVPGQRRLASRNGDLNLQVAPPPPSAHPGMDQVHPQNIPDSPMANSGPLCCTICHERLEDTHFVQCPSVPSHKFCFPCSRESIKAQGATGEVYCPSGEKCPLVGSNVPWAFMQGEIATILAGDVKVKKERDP
Chain of UniProt P11717 (P11717 whole entry, looked up): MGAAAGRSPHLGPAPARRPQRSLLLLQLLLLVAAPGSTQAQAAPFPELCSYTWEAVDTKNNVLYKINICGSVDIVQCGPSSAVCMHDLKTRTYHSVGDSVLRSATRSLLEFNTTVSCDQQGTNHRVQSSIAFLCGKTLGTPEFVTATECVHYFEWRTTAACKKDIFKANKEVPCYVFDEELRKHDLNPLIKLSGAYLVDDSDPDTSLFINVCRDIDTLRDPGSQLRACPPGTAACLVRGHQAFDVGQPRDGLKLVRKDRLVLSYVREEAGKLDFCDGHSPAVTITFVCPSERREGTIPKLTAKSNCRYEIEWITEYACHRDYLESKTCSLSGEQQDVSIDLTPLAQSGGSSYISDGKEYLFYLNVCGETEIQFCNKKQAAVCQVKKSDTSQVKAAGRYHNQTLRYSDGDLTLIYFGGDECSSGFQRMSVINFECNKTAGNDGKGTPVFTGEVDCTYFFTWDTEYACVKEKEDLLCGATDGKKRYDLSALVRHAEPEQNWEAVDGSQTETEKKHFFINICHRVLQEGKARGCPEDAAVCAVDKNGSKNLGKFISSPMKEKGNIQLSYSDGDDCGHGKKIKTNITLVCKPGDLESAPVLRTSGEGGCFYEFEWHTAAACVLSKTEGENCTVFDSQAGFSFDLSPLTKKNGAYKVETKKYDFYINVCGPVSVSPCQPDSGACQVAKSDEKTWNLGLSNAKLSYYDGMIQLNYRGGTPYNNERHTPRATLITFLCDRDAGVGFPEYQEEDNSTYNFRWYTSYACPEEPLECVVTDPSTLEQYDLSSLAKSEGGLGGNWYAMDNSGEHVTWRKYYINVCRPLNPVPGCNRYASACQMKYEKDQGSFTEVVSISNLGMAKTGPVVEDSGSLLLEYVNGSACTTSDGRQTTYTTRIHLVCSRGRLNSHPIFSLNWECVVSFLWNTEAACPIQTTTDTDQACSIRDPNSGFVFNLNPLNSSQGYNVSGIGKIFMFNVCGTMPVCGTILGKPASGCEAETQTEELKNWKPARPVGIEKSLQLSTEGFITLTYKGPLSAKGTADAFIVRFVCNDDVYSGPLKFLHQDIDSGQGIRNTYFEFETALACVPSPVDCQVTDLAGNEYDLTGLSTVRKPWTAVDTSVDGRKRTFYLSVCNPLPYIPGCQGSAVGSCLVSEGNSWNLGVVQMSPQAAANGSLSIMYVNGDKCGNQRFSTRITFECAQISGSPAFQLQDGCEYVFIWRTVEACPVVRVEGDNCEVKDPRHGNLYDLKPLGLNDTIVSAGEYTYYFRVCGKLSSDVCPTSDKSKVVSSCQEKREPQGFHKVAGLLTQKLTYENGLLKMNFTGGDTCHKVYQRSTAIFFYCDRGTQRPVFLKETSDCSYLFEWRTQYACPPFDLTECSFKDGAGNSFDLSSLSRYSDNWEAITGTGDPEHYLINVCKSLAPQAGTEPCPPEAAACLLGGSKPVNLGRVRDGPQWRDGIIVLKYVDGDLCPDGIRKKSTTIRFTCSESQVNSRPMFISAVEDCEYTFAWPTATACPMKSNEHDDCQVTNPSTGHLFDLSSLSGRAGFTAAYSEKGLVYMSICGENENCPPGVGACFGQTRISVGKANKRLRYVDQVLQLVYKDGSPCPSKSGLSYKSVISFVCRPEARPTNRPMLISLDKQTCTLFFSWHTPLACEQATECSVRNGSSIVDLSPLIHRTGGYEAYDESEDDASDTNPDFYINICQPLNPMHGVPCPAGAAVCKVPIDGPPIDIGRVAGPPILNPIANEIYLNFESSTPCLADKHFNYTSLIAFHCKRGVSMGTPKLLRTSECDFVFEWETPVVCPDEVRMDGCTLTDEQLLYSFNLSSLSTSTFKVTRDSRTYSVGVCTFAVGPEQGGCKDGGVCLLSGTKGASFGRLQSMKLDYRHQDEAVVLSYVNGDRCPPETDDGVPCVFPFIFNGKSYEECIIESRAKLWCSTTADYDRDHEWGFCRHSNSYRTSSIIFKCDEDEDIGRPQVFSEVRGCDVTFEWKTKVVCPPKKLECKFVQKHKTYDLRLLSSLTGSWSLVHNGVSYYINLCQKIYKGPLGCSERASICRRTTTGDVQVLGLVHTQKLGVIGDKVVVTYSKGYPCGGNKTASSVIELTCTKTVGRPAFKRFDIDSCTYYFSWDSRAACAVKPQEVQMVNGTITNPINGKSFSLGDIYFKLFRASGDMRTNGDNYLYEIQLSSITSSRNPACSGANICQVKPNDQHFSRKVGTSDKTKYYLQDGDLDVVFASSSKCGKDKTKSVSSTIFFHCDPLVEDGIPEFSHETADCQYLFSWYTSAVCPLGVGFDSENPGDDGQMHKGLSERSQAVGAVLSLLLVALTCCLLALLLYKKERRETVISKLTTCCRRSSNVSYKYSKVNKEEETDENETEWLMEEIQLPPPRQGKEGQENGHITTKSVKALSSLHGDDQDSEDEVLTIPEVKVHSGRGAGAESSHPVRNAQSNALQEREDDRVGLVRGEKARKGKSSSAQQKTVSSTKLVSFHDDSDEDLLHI
Chain of UniProt P22692 (P22692 whole entry, looked up): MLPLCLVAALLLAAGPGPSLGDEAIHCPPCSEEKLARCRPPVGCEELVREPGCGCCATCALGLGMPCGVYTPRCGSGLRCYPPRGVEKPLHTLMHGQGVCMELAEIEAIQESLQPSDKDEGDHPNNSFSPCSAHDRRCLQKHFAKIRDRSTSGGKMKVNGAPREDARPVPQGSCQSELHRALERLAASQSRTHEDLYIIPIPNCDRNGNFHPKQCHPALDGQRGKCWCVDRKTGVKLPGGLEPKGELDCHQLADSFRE
Chain of UniProt Q8WV07 (Q8WV07 whole entry, looked up): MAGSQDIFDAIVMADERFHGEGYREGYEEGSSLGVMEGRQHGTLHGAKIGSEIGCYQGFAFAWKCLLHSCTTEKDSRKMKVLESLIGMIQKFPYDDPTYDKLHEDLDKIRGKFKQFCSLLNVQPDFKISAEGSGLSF

Target | log2 fold change (saracatinib) | log2 fold change (sotrastaurin) | log2 fold change (alvocidib) | log2 fold change (Tubastatin A) | log2 fold change [1] | log2 fold change (defactinib) | log2 fold change (rucaparib) | log2 fold change [2] | log2 fold change (encorafenib) | log2 fold change [3]
MICU2 (UniProt Q8IYU8) | 0 | -0.001 | 0.048 | 0.057 | -0.03 | -0.014 | 0.102 | -0.021 | 0.073 | -0.044
KPNA4 (UniProt O00629) | 0.013 | 0.032 | -0.085 | -0.017 | -0.052 | -0.095 | -0.117 | 0 | 0.016 | 0.015
KEAP1 (UniProt Q14145) | -0.009 | -0.119 | 0.02 | -0.035 | 0.054 | -0.045 | 0.116 | -0.015 | 0.059 | -0.003
LMNB2 (UniProt Q03252) | -0.031 | -0.127 | -0.02 | 0.02 | 0.027 | -0.201 | -0.085 | -0.073 | -0.009 | 0.049
MAD2L1 (UniProt Q13257) | 0.037 | -0.056 | -0.109 | 0.01 | 0.05 | -0.112 | -0.058 | -0.046 | -0.007 | -0.04
IWS1 (UniProt Q96ST2) | -0.042 | 0.021 | 0.336 (active) | 0.04 | -0.054 | 0.035 | 0.032 | -0.034 | -0.1 | -0.127
LEO1 (UniProt Q8WVC0) | -0.047 | -0.085 | -0.137 | 0.061 | -0.039 | -0.211 | -0.151 | -0.055 | -0.033 | -0.082
MFN2 (UniProt O95140) | -0.005 | 0.045 | -0.012 | 0.02 | -0.024 | -0.066 | 0.041 | 0.058 | -0.006 | -0.026
MED1 (UniProt Q15648) | 0.001 | -0.092 | -0.11 | -0.025 | 0.042 | -0.005 | 0.067 | -0.045 | 0.009 | 0.033
MAP4 (UniProt P27816) | 0.017 | 0.019 | 0.042 | -0.029 | -0.014 | 0.016 | 0.009 | -0.029 | -0.001 | 0.031
KCTD2 (UniProt Q14681) | -0.276 | 0.226 | 0.188 | 0.015 | -0.076 | 0.038 | 0.066 | -0.243 | -0.128 | 0.082
LYN (UniProt P07948) | -0.198 | -0.08 | 0 | 0.026 | -0.287 | -0.174 | 0.13 | -0.022 | 0.009 | 0.038
IRAK4 (UniProt Q9NWZ3) | -0.026 | -0.061 | -0.106 | 0.006 | 0.162 | -0.022 | 0.076 | 0.01 | 0.006 | -0.071
IPO9 (UniProt Q96P70) | 0.036 | -0.13 | -0.08 | -0.02 | 0.034 | -0.106 | -0.051 | -0.136 | 0.056 | 0
LRRFIP1 (UniProt Q32MZ4) | 0.017 | 0.047 | 0.014 | -0.005 | -0.009 | -0.01 | -0.01 | -0.034 | -0.019 | 0.022
IGF2R (UniProt P11717) | -0.015 | 0.004 | -0.008 | -0.004 | 0.061 | -0.01 | -0.027 | -0.008 | 0.045 | 0.005
MEPCE (UniProt Q7L2J0) | -0.019 | -0.022 | -0.112 | -0.104 | -0.052 | -0.192 | -0.056 | 0.049 | 0.067 | -0.077
LNPEP (UniProt Q9UIQ6) | 0.048 | 0.037 | 0.01 | -0.001 | -0.01 | -0.054 | -0.014 | -0.02 | -0.008 | 0.012
MFGE8 (UniProt Q08431) | -0.171 | -0.013 | 0.034 | 0.08 | 0.066 | 0.099 | -0.043 | -0.018 | 0.037 | -0.023
MARCKS (UniProt P29966) | 0.019 | 0.077 | -0.016 | 0.039 | 0.005 | 0.009 | -0.02 | -0.02 | -0.014 | 0.002
LDAH isoform 2 (UniProt Q9H6V9) | 0.092 | 0.035 | -0.139 | -0.03 | -0.001 | -0.09 | -0.004 | -0.043 | 0.04 | -0.063
IGFBP4 (UniProt P22692) | 0.004 | 0.114 | 0.063 | -0.034 | -0.044 | 0.036 | 0.007 | -0.019 | -0.034 | 0.014
LPGAT1 (UniProt Q92604) | 0.111 | -0.001 | -0.011 | 0.019 | 0.073 | -0.184 | 0.036 | -0.187 | 0.026 | 0.015
LAMP2 (UniProt P13473) | 0.078 | 0.123 | 0.056 | -0.061 | 0.105 | -0.047 | -0.055 | -0.088 | -0.026 | 0.062
IRF2BPL (UniProt Q9H1B7) | 0.003 | -0.044 | -0.079 | 0.053 | 0.032 | -0.038 | 0.015 | -0.045 | -0.06 | -0.027
MAP4 (UniProt E7EVA0) | 0.03 | -0.015 | 0.127 | 0.041 | -0.059 | 0.099 | 0.209 | 0.043 | 0.017 | 0.032
LPCAT3 (UniProt Q6P1A2) | -0.048 | -0.14 | -0.002 | 0 | 0.093 | 0 | -0.074 | 0.138 | -0.026 | -0.021
LTO1 (UniProt Q8WV07) | 0.071 | -0.003 | -0.01 | -0.288 | 0.01 | 0.051 | 0.03 | 0.073 | -0.016 | -0.314 (active)
LARP1 (UniProt Q6PKG0) | -0.023 | -0.029 | 0.12 | 0.059 | 0.05 | 0.089 | 0.11 | 0.004 | 0.039 | 0.01
LUM (UniProt P51884) | 0.081 | 0.29 | 0.047 | -0.145 | 0.085 | -0.071 | -0.167 | 0.014 | -0.011 | 0.283

— the supplement of paper PMC10849652
